Reference: PubChem BioAssay (NCATS)
“And” between values parts separate entries of the source, which are not always exact repeats. Equal entries are not always repeated. A number with no mark means an inactive call. Results filed as inconclusive are left out. A call without a number means that no potency is given here. The source made the active and inactive calls. Unless noted, the rule behind the calls is not given here.

Test system: not listed separately
Experiment: qHTS assay for cell viability of the p53RE-bla HCT-116 cell line (AID 743292; active = well fitted cell-killing curve with a large enough effect; note: nearly all actives have a fitted effect of over 55% in size; note: potency is the fitted concentration of half-maximal effect)
Settings: p53RE-bla HCT-116 viability, ATP luminescence, 16 h; series mostly up to 95 µM
Method in brief: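 In this qHTS counter-screen, metabolically competent p53RE-bla HCT-116 cells were counted via their ATP content. Compounds were applied for 16 h at 37 C and luciferase-coupled luminescence was measured.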
For `CC/C(=C(\c1ccccc1)c1ccc(OCCN(C)C)cc1)c1ccc(O)cc1`, the Potency was 70.8 µM (active). With `c1ccc2c(c1)-c1cccc3c1c-2cc1ccccc13` the Potency was “inactive”. In the case of `O=[N+]([O-])c1cc([N+](=O)[O-])c2ccc(S(=O)(=O)O)cc2c1O`, the Potency was “inactive”. With `O=Cc1ccc(Cl)c(Cl)c1` the Potency was “inactive”.

Molecular target: Nuclear receptor subfamily 1 group I member 2 (Rattus norvegicus) (UniProt Q9R1A7)
Sequence (Q9R1A7 whole entry, looked up): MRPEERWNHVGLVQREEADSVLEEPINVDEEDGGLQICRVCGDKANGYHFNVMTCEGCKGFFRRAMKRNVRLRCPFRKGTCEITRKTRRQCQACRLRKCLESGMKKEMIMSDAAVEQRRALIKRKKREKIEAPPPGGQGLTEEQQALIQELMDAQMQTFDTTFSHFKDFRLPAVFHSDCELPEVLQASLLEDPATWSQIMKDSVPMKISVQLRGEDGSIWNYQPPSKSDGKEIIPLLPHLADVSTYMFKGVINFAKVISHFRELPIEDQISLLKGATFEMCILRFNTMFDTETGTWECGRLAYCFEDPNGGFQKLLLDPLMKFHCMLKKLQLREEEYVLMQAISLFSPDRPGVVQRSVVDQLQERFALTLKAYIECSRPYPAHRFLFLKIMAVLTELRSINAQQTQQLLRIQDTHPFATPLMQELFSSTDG
Experiment: qHTS assay for small molecule activators of the rat pregnane X receptor (rPXR) signaling pathway (AID 651751)
Settings: rPXR reporter cells, luciferase (One-Glo), 24 h
`Oc1ccc2cc(SSc3ccc4cc(O)ccc4c3)ccc2c1` gave a max response of -6.62%. In the case of `CN(C)c1ccc(C2(c3ccc(N(C)C)cc3)OC(=O)c3cc(N(C)C)ccc32)cc1`, the max response was -2.55%. With `Cc1cc(Nc2ccc(O)cc2)ccc1N` the max response was -2.27%. For `CO[C@H]1/C=C/O[C@@]2(C)Oc3c(C)c(O)c4c(O)c(c5c(c4c3C2=O)NC2(CCN(CC(C)C)CC2)N=5)=NC(=O)/C(C)=C\C=C\[C@H](C)[C@H](O)[C@@H](C)[C@@H](O)[C@@H](C)[C@H](OC(C)=O)[C@@H]1C`, the max response was 7.05%. For `C=C(C)c1ccccc1`, the max response was 0.462%. Molecule `Cc1ccc(S(=O)(=O)Oc2ccc(N=Nc3ccc(-c4ccc(N=Nc5c(O)ccc6cc(S(=O)(=O)O)cc(S(=O)(=O)O)c56)c(C)c4)cc3C)cc2)cc1` has a max response of -4.06%. With `c1cc(OCC2CO2)cc(OCC2CO2)c1` (centres undefined) the max response was -8.72% and -4.5%. For `ClC1=C(Cl)C(Cl)(Cl)C(Cl)=C1Cl`, the max response was 3.04% and -2.94%. For `C=CC(=O)OCCOCCOC(=O)C=C`, the max response was 9.16%. `O=C1OC(O)C(C(Cl)Cl)=C1Cl` (centres undefined) gave a max response of -3.61%. With `CNc1ccc(O)cc1` the max response was -0.134%. In the case of `O=C=Nc1ccc(Cc2ccc(N=C=O)cc2)cc1`, the max response was 1.83% and 4.61%. Work on `O=Cc1ccc(Cl)c(Cl)c1` yielded a max response of -0.904%.

Test system: not listed separately
Experiment: qHTS assay for small molecule activators of the human pregnane X receptor (PXR) signaling pathway (AID 720659)
Settings: DPX-2 HepG2 CYP3A4-luciferase, 24 h; series mostly up to 92.3 µM
In the case of `CN(C)c1ccc(C2(c3ccc(N(C)C)cc3)OC(=O)c3cc(N(C)C)ccc32)cc1`, the outcome was “inactive”. With `Cc1cc(Nc2ccc(O)cc2)ccc1N` the outcome was “inactive”. In the case of `C=C(C)c1ccccc1`, the outcome was “inactive”. With `Cc1ccc(S(=O)(=O)Oc2ccc(N=Nc3ccc(-c4ccc(N=Nc5c(O)ccc6cc(S(=O)(=O)O)cc(S(=O)(=O)O)c56)c(C)c4)cc3C)cc2)cc1` the outcome was “inactive”. In the case of `c1cc(OCC2CO2)cc(OCC2CO2)c1` (centres undefined), the outcome was “inactive”. With `ClC1=C(Cl)C(Cl)(Cl)C(Cl)=C1Cl` the outcome was “inactive”. In the case of `C=CC(=O)OCCOCCOC(=O)C=C`, the outcome was “inactive”. In the case of `O=C1OC(O)C(C(Cl)Cl)=C1Cl` (centres undefined), the outcome was “inactive”. For `CNc1ccc(O)cc1`, the outcome was “inactive”. For `O=C=Nc1ccc(Cc2ccc(N=C=O)cc2)cc1`, the outcome was “inactive”. For `c1ccc2c(c1)ccc1cc3c(ccc4ccccc43)cc12`, the outcome was “inactive”. In the case of `O=Cc1ccc(Cl)c(Cl)c1`, the outcome was “inactive”.
